{
  "source": "the supplement of paper PMC6522484",
  "key": {"[1]": {"system": "DLD1", "assay": "cell viability (CellTiter-Glo) relative to plate median (fraction of plate median); higher = more viable cells", "conditions": "5 µM; treatment time 24 h; reporter: 7TFP", "in_short": "(§1)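 Colorectal cancer cell lines stably carrying lentiviral TCF/Wnt firefly luciferase reporters (7TFP or TCF4/Wnt) were plated in 384-well plates and, 24 h later, given library compounds at a final 5 µM for 24 h. Firefly luciferase or CellTiterGlo luminescence was read on parallel plates with a Tecan F500 reader. Each well's signal was normalised to the plate median in webcellHTS2 (additive, without log transformation). Values are the mean of two independent replicates.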"}, "[2]": {"system": "HCT116", "assay": "cell viability (CellTiter-Glo) relative to plate median (fraction of plate median); higher = more viable cells", "conditions": "5 µM; treatment time 24 h; reporter: TCF4/Wnt", "in_short": "as §1"}, "[3]": {"system": "SW480", "assay": "cell viability (CellTiter-Glo) relative to plate median (fraction of plate median); higher = more viable cells", "conditions": "5 µM; treatment time 24 h; reporter: 7TFP", "in_short": "as §1"}, "[4]": {"system": "DLD1", "assay": "TCF/Wnt firefly luciferase reporter signal relative to plate median (fraction of plate median); higher = higher Wnt reporter signal", "conditions": "5 µM; treatment time 24 h; reporter: 7TFP", "in_short": "as §1"}, "[5]": {"system": "SW480", "assay": "TCF/Wnt firefly luciferase reporter signal relative to plate median (fraction of plate median); higher = higher Wnt reporter signal", "conditions": "5 µM; treatment time 24 h; reporter: 7TFP", "in_short": "as §1"}},
  "note": "± gives the standard deviation of the averaged measurements.",
  "data": [
    {"smiles": "COc1c2ccoc2c(OC)c2oc(=O)ccc12", "values": [
      {"measurement": "cell viability", "setting": "[1]", "result": "0.95 ± 0.0099"},
      {"measurement": "cell viability", "setting": "[2]", "result": "0.966 ± 0.16"},
      {"measurement": "cell viability", "setting": "[3]", "result": "1.07 ± 0.028"},
      {"measurement": "TCF/Wnt firefly luciferase reporter signal", "setting": "[4]", "result": "0.982 ± 0.11"},
      {"measurement": "TCF/Wnt firefly luciferase reporter signal", "setting": "[5]", "result": "0.927 ± 0.017"}
    ]},
    {"smiles": "OC(CCN1CCCCC1)(c1ccccc1)C1CCCCC1", "note": "(stereo not given)", "values": [
      {"measurement": "cell viability", "setting": "[1]", "result": "0.963 ± 0.03"},
      {"measurement": "cell viability", "setting": "[2]", "result": "0.932 ± 0.033"},
      {"measurement": "cell viability", "setting": "[3]", "result": "0.945 ± 0.052"},
      {"measurement": "TCF/Wnt firefly luciferase reporter signal", "setting": "[4]", "result": "0.855 ± 0.052"},
      {"measurement": "TCF/Wnt firefly luciferase reporter signal", "setting": "[5]", "result": "0.917 ± 0.018"}
    ]},
    {"smiles": "C[C@@H]1CC2C3C[C@H](F)C4=CC(=O)C=C[C@]4(C)[C@@]3(F)[C@@H](O)C[C@]2(C)[C@@]1(O)C(=O)COC(=O)C(C)(C)C", "note": "(stereo not given in full)", "values": [
      {"measurement": "cell viability", "setting": "[1]", "result": "1.01 ± 0.021"},
      {"measurement": "cell viability", "setting": "[2]", "result": "0.925 ± 0.039"},
      {"measurement": "cell viability", "setting": "[3]", "result": "1 ± 0.025"},
      {"measurement": "TCF/Wnt firefly luciferase reporter signal", "setting": "[4]", "result": "1.16 ± 0.064"},
      {"measurement": "TCF/Wnt firefly luciferase reporter signal", "setting": "[5]", "result": "1.085 ± 0.0071"}
    ]},
    {"smiles": "NC/C=C/C(=O)O", "values": [
      {"measurement": "cell viability", "setting": "[1]", "result": "1.03 ± 0.088"},
      {"measurement": "cell viability", "setting": "[2]", "result": "1.01 ± 0.095"},
      {"measurement": "cell viability", "setting": "[3]", "result": "1 ± 0.068"},
      {"measurement": "TCF/Wnt firefly luciferase reporter signal", "setting": "[4]", "result": "0.965 ± 0.079"},
      {"measurement": "TCF/Wnt firefly luciferase reporter signal", "setting": "[5]", "result": "1 ± 0.11"}
    ]},
    {"smiles": "C=CCCCCCCCCC(=O)[O-].C=CCCCCCCCCC(=O)[O-].[Zn+2]", "values": [
      {"measurement": "cell viability", "setting": "[1]", "result": "0.996 ± 0.049"},
      {"measurement": "cell viability", "setting": "[2]", "result": "0.903 ± 0.011"},
      {"measurement": "cell viability", "setting": "[3]", "result": "0.964 ± 0.023"},
      {"measurement": "TCF/Wnt firefly luciferase reporter signal", "setting": "[4]", "result": "0.94 ± 0.24"},
      {"measurement": "TCF/Wnt firefly luciferase reporter signal", "setting": "[5]", "result": "0.968 ± 0.041"}
    ]},
    {"smiles": "CCOC(=O)[C@H](CCc1ccccc1)N[C@@H](C)C(=O)N1Cc2ccccc2C[C@H]1C(=O)O", "values": [
      {"measurement": "cell viability", "setting": "[1]", "result": "0.99 ± 0.057"},
      {"measurement": "cell viability", "setting": "[2]", "result": "0.895 ± 0.071"},
      {"measurement": "cell viability", "setting": "[3]", "result": "0.952 ± 0.066"},
      {"measurement": "TCF/Wnt firefly luciferase reporter signal", "setting": "[4]", "result": "0.958 ± 0.0085"},
      {"measurement": "TCF/Wnt firefly luciferase reporter signal", "setting": "[5]", "result": "0.876 ± 0.0057"}
    ]},
    {"smiles": "COc1c(O)cc(O)cc1O", "values": [
      {"measurement": "cell viability", "setting": "[1]", "result": "1.01 ± 0.04"},
      {"measurement": "cell viability", "setting": "[2]", "result": "0.694 ± 0.33"},
      {"measurement": "cell viability", "setting": "[3]", "result": "1.01 ± 0.021"},
      {"measurement": "TCF/Wnt firefly luciferase reporter signal", "setting": "[4]", "result": "1.09 ± 0.064"},
      {"measurement": "TCF/Wnt firefly luciferase reporter signal", "setting": "[5]", "result": "1.03 ± 0.042"}
    ]},
    {"smiles": "OCCOCCN1CCN(C(c2ccccc2)c2ccc(Cl)cc2)CC1", "note": "(stereo not given)", "values": [
      {"measurement": "cell viability", "setting": "[1]", "result": "0.978 ± 0.045"},
      {"measurement": "cell viability", "setting": "[2]", "result": "1.07 ± 0.014"},
      {"measurement": "cell viability", "setting": "[3]", "result": "1.01 ± 0.026"},
      {"measurement": "TCF/Wnt firefly luciferase reporter signal", "setting": "[4]", "result": "1.03 ± 0.021"},
      {"measurement": "TCF/Wnt firefly luciferase reporter signal", "setting": "[5]", "result": "1.075 ± 0.0071"}
    ]},
    {"smiles": "COC(=O)C1=C(C)NC(C)=C(C(=O)OCC(C)C)C1c1ccccc1[N+](=O)[O-]", "note": "(stereo not given)", "values": [
      {"measurement": "cell viability", "setting": "[1]", "result": "0.869 ± 0.11"},
      {"measurement": "cell viability", "setting": "[2]", "result": "1 ± 0.041"},
      {"measurement": "cell viability", "setting": "[3]", "result": "0.905 ± 0.071"},
      {"measurement": "TCF/Wnt firefly luciferase reporter signal", "setting": "[4]", "result": "0.961 ± 0.24"},
      {"measurement": "TCF/Wnt firefly luciferase reporter signal", "setting": "[5]", "result": "0.923 ± 0.037"}
    ]},
    {"smiles": "CC(=O)O[C@H]1C[C@@H](OC(C)=O)C(C)(C)[C@@H]2C[C@@H](OC(C)=O)[C@]3(C)[C@H](CC[C@@]4(C)[C@H](c5ccoc5)OC(=O)[C@H]5O[C@@]534)[C@@]12C", "values": [
      {"measurement": "cell viability", "setting": "[1]", "result": "1.11 ± 0.14"},
      {"measurement": "cell viability", "setting": "[2]", "result": "1.18 ± 0.028"},
      {"measurement": "cell viability", "setting": "[3]", "result": "1.15 ± 0.042"},
      {"measurement": "TCF/Wnt firefly luciferase reporter signal", "setting": "[4]", "result": "1.07 ± 0.12"},
      {"measurement": "TCF/Wnt firefly luciferase reporter signal", "setting": "[5]", "result": "1.04 ± 0.021"}
    ]},
    {"smiles": "CC[C@H]1OC(=O)[C@H](C)[C@@H](O[C@H]2C[C@@](C)(OC)[C@@H](O)[C@H](C)O2)[C@H](C)[C@@H](O[C@@H]2O[C@H](C)C[C@H](N(C)C)[C@H]2O)[C@](C)(OC)C[C@@H](C)C(=O)[C@H](C)[C@@H](O)[C@]1(C)O", "values": [
      {"measurement": "cell viability", "setting": "[1]", "result": "0.858 ± 0.099"},
      {"measurement": "cell viability", "setting": "[2]", "result": "0.931 ± 0.0071"},
      {"measurement": "cell viability", "setting": "[3]", "result": "1.05 ± 0.042"},
      {"measurement": "TCF/Wnt firefly luciferase reporter signal", "setting": "[4]", "result": "0.996 ± 0.021"},
      {"measurement": "TCF/Wnt firefly luciferase reporter signal", "setting": "[5]", "result": "1.125 ± 0.0071"}
    ]},
    {"smiles": "CCC(=O)C(CC)C(O)C(C)CC(C)C1OC(=O)CC2(O)CC=C(C)C(O2)/C(C)=C/CCCC(OC2CC(OC(N)=O)C(O)C(C)O2)/C=C\\C(C)C(O)C1C", "note": "(stereo not given)", "values": [
      {"measurement": "cell viability", "setting": "[1]", "result": "1.08 ± 0.16"},
      {"measurement": "cell viability", "setting": "[2]", "result": 1},
      {"measurement": "cell viability", "setting": "[3]", "result": "0.99 ± 0.015"},
      {"measurement": "TCF/Wnt firefly luciferase reporter signal", "setting": "[4]", "result": "0.87 ± 0.067"},
      {"measurement": "TCF/Wnt firefly luciferase reporter signal", "setting": "[5]", "result": "0.974 ± 0.025"}
    ]},
    {"smiles": "O=c1cc(-c2ccc(O)cc2)oc2cc(O)ccc12", "values": [
      {"measurement": "cell viability", "setting": "[1]", "result": "1.06 ± 0.13"},
      {"measurement": "cell viability", "setting": "[2]", "result": "0.987 ± 0.1"},
      {"measurement": "cell viability", "setting": "[3]", "result": "0.987 ± 0.033"},
      {"measurement": "TCF/Wnt firefly luciferase reporter signal", "setting": "[4]", "result": "0.92 ± 0.11"},
      {"measurement": "TCF/Wnt firefly luciferase reporter signal", "setting": "[5]", "result": "1.04 ± 0.028"}
    ]},
    {"smiles": "COc1cccc2c1C(=O)c1c(O)c3c(c(O)c1C2=O)CC(O)(C(C)O)CC3OC1CC(NC=O)C(O)C(C)O1", "note": "(stereo not given) [Baumycin C2]", "values": [
      {"measurement": "cell viability", "setting": "[1]", "result": "1.02 ± 0.035"},
      {"measurement": "cell viability", "setting": "[2]", "result": "1.005 ± 0.0071"},
      {"measurement": "cell viability", "setting": "[3]", "result": "1 ± 0.036"},
      {"measurement": "TCF/Wnt firefly luciferase reporter signal", "setting": "[4]", "result": "1.17 ± 0.12"},
      {"measurement": "TCF/Wnt firefly luciferase reporter signal", "setting": "[5]", "result": "1.05 ± 0.014"}
    ]}
  ]
}
